In the library only some 12% were active in any assay of this set; here they are far more common.
BAZ2B inh: blocks human BAZ2B; Potency, µM (series often up to 114 µM), hits mostly inhibitors; AID 504333; Q9UIF8; AlphaScreen BAZ2B-H3K14Ac peptide displacement; actives 4.4% (n = 360,000); also: nearly all actives have a fitted effect of over 60% in size
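AlphaScreen displacement: compounds (up to 110uM) incubated 30 min at room temperature with a preformed 50 nM BAZ2B/50 nM biotinylated H3K14Ac peptide complex in PBS pH 7.4 with Tween-20. Donor and acceptor beads at 10 ug/mL final added, 20 min light-protected before reading.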
JMJD2A Tudor: inhibitors of human JMJD2A Tudor domain; AlphaScreen JMJD2A-Tudor / H3K4me3 peptide binding; actives 4.4% (n = 390,000); Potency, µM (titrated, usually from 114 µM), usual class: inhibitors; also: nearly all actives have a fitted effect of over 50% in size
Sfp PPTase inh: inhibitors of Bacillus subtilis Sfp phosphopantetheinyl transferase; Biochemical Sfp PPTase activity, qHTS; actives 3.5% (n = 310,000); Potency, µM, hits mostly inhibitors;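 also: the enzyme is Sfp with the accession as filed and its product quenches rhodamine fluorescence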
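Step 1, compound plus 15 nM Sfp-PPTase, 15 min, room temperature. Step 2, add rhodamine-CoA (5 uM) and BHQ-2-YbbR (12.5 uM). Step 3, read 525/598 nm fluorescence at 0 and 30 min.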
L3MBTL1 inh: blocks human L3MBTL1 | Q9Y468 | AlphaScreen L3MBTL1–H3K9me1 peptide binding | Potency, µM (series often up to 57.1 µM), usual class: inhibitors | actives 0.66% (n = 230,000) | AID 485360; also: nearly all actives have a fitted effect of over 60% in size
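Read-out is AlphaScreen signal from streptavidin donor and nickel chelate acceptor beads (10 ug/mL final each) bridging L3MBTL1 (50 nM) and biotinylated K9-monomethylated H3(1-15) peptide (75 nM), after 30 min compound exposure at room temperature.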
HP1b binding inh: HP1-beta chromodomain-methylated histone interaction inhibition | AID 540317 | P83916 | Potency, µM (titrated, usually from 114 µM), hits mostly inhibitors | AlphaScreen HP1-beta / biotin-H3K9me3 peptide binding | actives 0.56% (n = 390,000); also: nearly all actives have a fitted effect of over 70% in size
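AlphaScreen: HP1-beta (50 nM) preformed 30 min with biotin-H3(1-18)K9me3 peptide (50 nM) in PBS pH 7.4, 0.01% Tween-20. Compound added for 30 min at RT, then streptavidin donor/nickel chelate acceptor beads (10 ug/mL) for 30 min.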
G9a inh: G9a (human) methyltransferase inhibition; Potency, µM (titrated, usually from 102 µM), usual class: inhibitors; G9a H3K9 monomethylation, AlphaScreen, 2 h; actives 8.8% (n = 350,000); Q96KQ7; also: nearly all actives have a fitted effect of over 75% in size
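Compounds were preincubated with 20 nM G9a for 15 min, after which biotinylated H3K9 peptide (500 nM) and SAM (20 uM) started a 2 h room-temperature reaction. Monomethylated product was quantified by antibody-based AlphaScreen chemiluminescence.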
A number is an active result; [ ] = remark or other dose. Calls follow the shape of the dose curve; as a rule, active = well fitted curve in the direction sought with a large enough effect; inconclusive = small, poorly fitted or top-dose-only effect, or another doubt; inactive = no such curve, though single readings can be large; an effect the other way counts as inactive or inconclusive.

Screening CN(C)c1ncc2nc(-c3ccc(F)cc3)c(=O)n(C3CC3)c2n1 returned Sfp PPTase inh inactive and G9a inh inactive[12.7 µM].
CCOc1ccc(NC(=O)CC2C(=O)OCCN2CC)cc1 (stereo not given) was read as BAZ2B inh inconclusive, JMJD2A Tudor inactive, HP1b binding inh inactive and G9a inh 2.2µM.
For CCSc1nnc(-c2ccc(S(=O)(=O)N3CCOCC3)cc2)n1CC1CCCO1 (stereo not given) the results were BAZ2B inh inactive, JMJD2A Tudor inactive, Sfp PPTase inh inactive, L3MBTL1 inh inactive, HP1b binding inh inactive and G9a inh inactive.
`O=C(N/C=C\c1ccccc1)NCc1ccc(Cl)cc1Cl` gave BAZ2B inh inactive, JMJD2A Tudor inactive, Sfp PPTase inh inactive, L3MBTL1 inh inactive, HP1b binding inh inactive and G9a inh 25.1µM.
`CCc1ccccc1N1C(=O)c2cccc3c(N4CCOCC4)c([N+](=O)[O-])cc(c23)C1=O` gave BAZ2B inh inconclusive, JMJD2A Tudor inconclusive, Sfp PPTase inh inactive, L3MBTL1 inh inactive, HP1b binding inh inactive and G9a inh 16µM.
For O=c1oc2ccc(Cl)cc2cc1-c1cn2c(n1)sc1ccccc12 the results were BAZ2B inh inactive, JMJD2A Tudor inactive, HP1b binding inh inactive and G9a inh inactive.
Screening Cc1ccc(CN2CCSCC2)cc1 returned BAZ2B inh inconclusive, JMJD2A Tudor 22.4µM, Sfp PPTase inh inactive, L3MBTL1 inh inactive and HP1b binding inh inconclusive.
For Cc1ccc(C(=O)N2CCSC2=S)cc1 the results were BAZ2B inh inactive, JMJD2A Tudor inactive, Sfp PPTase inh inactive, L3MBTL1 inh inactive, HP1b binding inh inconclusive and G9a inh inactive.
For COc1ccc(N2CCN(C(=O)c3oc4ccccc4c3NC(=O)Cc3cccc(OC)c3)CC2)cc1 the results were BAZ2B inh inconclusive, JMJD2A Tudor 15.8µM, Sfp PPTase inh inactive, HP1b binding inh inactive and G9a inh 39.8µM.
`COc1ccc(N2CSC3=C(C#N)C(c4cc(OC)c(OC)cc4OC)CC(=O)N3C2)c(OC)c1` (stereo not given) gave BAZ2B inh 45µM, JMJD2A Tudor 20µM, Sfp PPTase inh 3.5µM, HP1b binding inh 20µM and G9a inh 3.5µM.
Screening Cc1cc(C)c(NC(=O)CCc2c(C)noc2C)c(C)c1 returned BAZ2B inh inactive, JMJD2A Tudor inactive, L3MBTL1 inh inactive, HP1b binding inh inactive and G9a inh inactive[12.7 µM].
For CCOC(=O)c1c(NC(=O)CSc2nncs2)sc(C)c1C the results were BAZ2B inh inconclusive, JMJD2A Tudor inactive, Sfp PPTase inh inactive, L3MBTL1 inh inactive, HP1b binding inh inactive and G9a inh 10µM.
For C/C(=N\NC(=O)c1ccc(Cl)c(Cl)c1)c1ccc(Br)s1 the results were BAZ2B inh inactive, JMJD2A Tudor inactive, Sfp PPTase inh inactive, L3MBTL1 inh inactive, HP1b binding inh inactive and G9a inh inactive.
COc1ccc(N2CCN(c3oc(COc4ccccc4)nc3C#N)CC2)cc1 was read as BAZ2B inh 10µM, JMJD2A Tudor inconclusive, Sfp PPTase inh inactive, L3MBTL1 inh inconclusive, HP1b binding inh inconclusive and G9a inh 10µM.
Screening Cc1ccc(-n2[nH]c(=O)c3cccnc32)cc1 returned BAZ2B inh inactive, JMJD2A Tudor inactive, Sfp PPTase inh inactive, L3MBTL1 inh inactive, HP1b binding inh inactive and G9a inh inconclusive.
Screening CCOc1ccccc1/C=N/Nc1ccnc(=O)[nH]1 returned BAZ2B inh inactive, JMJD2A Tudor inactive, Sfp PPTase inh inactive, HP1b binding inh inactive and G9a inh inactive[2.33 µM].
Screening COc1ccc(C(=O)NC2CCCCCCC2)cc1OC returned JMJD2A Tudor inactive and HP1b binding inh inactive.
`O=C(CCc1nc2ccccc2s1)NCc1ccccc1F` gave BAZ2B inh inactive, JMJD2A Tudor inactive, Sfp PPTase inh inactive, HP1b binding inh inactive and G9a inh inconclusive.
Screening COc1cc(C(=O)Nc2ccc(N3CCCS3(=O)=O)cc2)c([N+](=O)[O-])cc1OC returned BAZ2B inh inactive, JMJD2A Tudor inactive, L3MBTL1 inh inactive, HP1b binding inh inactive and G9a inh inactive[2.33 µM].

Screens: PubChem, National Center for Advancing Translational Sciences (NCATS)
